Source: publication PMC8384837, “Expanding the binding specificity for RNA recognition by a PUF domain”

These sequences were tested against PUM1 PUF domain R5-MRG (Homo sapiens, UniProt Q14671 828-1176, C1007M;Q1011G) (assay: yeast three-hybrid, YBZ-1, SC-Leu-His + 0.5 mM 3-AT, 4 days). Details: tags: N-Gal4 AD-HA kept; label: inside an RPR1-promoter hybrid RNA with tandem MS2 sites; ssRNA.
Outline: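 Pumilio-1 PUF domain libraries, randomized at the three base-contacting residues of each repeat, were co-expressed with matching RNA elements from a centromeric plasmid in strain YBZ-1, which carries a LexA–MS2 coat fusion and a HIS3 reporter. Transformants grew for four days on SC-Leu (input) or on SC-Leu-His + 0.5 mM 3-AT (selection), and the repeat regions were PCR-amplified and Illumina-sequenced. The interaction score is the log change in variant frequency from input to selection. That logarithm is base 2, with a pseudocount of 1 where a variant was absent.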

Sequence	binding signal
GGCUAGAACUAGUGGAUCCCCCGGCGCCCGGCGGCUCGAGCCCGGGUAAGUGUAAAUAGUCUGCAUGCCGCCGGGCGCCAUGCCUGCAGGUCGACUCUAGAAAACAUG	0.66 log2 enrichment (interaction score)
GGCUAGAACUAGUGGAUCCCCCGGCGCCCGGCGGCUCGAGCCCGGGUAAGUGUUAAUAGUCUGCAUGCCGCCGGGCGCCAUGCCUGCAGGUCGACUCUAGAAAACAUG	3.12 log2 enrichment (interaction score)
GGCUAGAACUAGUGGAUCCCCCGGCGCCCGGCGGCUCGAGCCCGGGUAAGUGUCAAUAGUCUGCAUGCCGCCGGGCGCCAUGCCUGCAGGUCGACUCUAGAAAACAUG	0.97 log2 enrichment (interaction score)
